What was measured:
Assay in all cases: PBM binding z-score (relative to random genomic background probes); higher = stronger binding; sequences stand for … in GC…GCGATTGACAGCGTAGAATGAAGG
[1] = system: LXRa:RXRa (NR concentration 270 nM, RXRa partner concentration 90 nM)
Outline: (§1)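 Each nuclear receptor dimer, without ligand, was incubated for 1 h on custom Agilent 4×180K protein-binding microarrays. Binding was detected with antibodies against each partner (one per run), and scanned fluorescence was regression-normalized. The binding z-scores are referenced to random human genomic background probes.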

[2] = system: LXRa homodimer (NR concentration 270 nM)
Outline: as §1

[3] = system: LXRb homodimer (NR concentration 270 nM)
Outline: as §1

[4] = system: PPARg:RXRa (NR concentration 180 nM, RXRa partner concentration 90 nM)
Outline: as §1

[5] = system: PPARg:RXRa 270nM:90nM, anti-RXR (NR concentration 270 nM, RXRa partner concentration 90 nM)
Outline: as §1

[6] = system: PPARg:RXRa 30nM:10nM, anti-RXR (NR concentration 30 nM, RXRa partner concentration 10 nM)
Outline: as §1

[7] = system: PPARg:RXRa 90nM:30nM, anti-RXR (NR concentration 90 nM, RXRa partner concentration 30 nM)
Outline: as §1

[8] = system: PPARg:RXRa DBDmut IVT, anti-RXR (DBD mutation: RXRa K156A/R161A, NR concentration 270 nM, RXRa partner concentration 90 nM)
Outline: as §1

[9] = system: PPARg:RXRa IVT, anti-PPARg (NR concentration 270 nM, RXRa partner concentration 90 nM)
Outline: as §1

[10] = system: PPARg DBDmut:RXRa IVT, anti-PPARg (DBD mutation: PPARg1 K132A/R137A, NR concentration 270 nM, RXRa partner concentration 90 nM)
Outline: as §1

[11] = system: PPARg DBDmut IVT, anti-PPARg (DBD mutation: PPARg1 K132A/R137A, NR concentration 270 nM)
Outline: as §1

[12] = system: PPARg homodimer (NR concentration 180 nM)
Outline: as §1

[13] = system: PXR:RXRa (NR concentration 270 nM, RXRa partner concentration 90 nM)
Outline: as §1

[14] = system: PXR homodimer (NR concentration 270 nM)
Outline: as §1

[15] = system: RARa:RXR (NR concentration 270 nM, RXRa partner concentration 90 nM)
Outline: as §1

[16] = system: RARa homodimer (NR concentration 270 nM)
Outline: as §1

[17] = system: RARb:RXRa (NR concentration 270 nM, RXRa partner concentration 90 nM)
Outline: as §1

[18] = system: RARb homodimer (NR concentration 270 nM)
Outline: as §1

[19] = system: PPARa:RXRa (NR concentration 270 nM, RXRa partner concentration 90 nM)
Outline: as §1

Row | Sequence | PBM binding z-score [1] | PBM binding z-score [2] | PBM binding z-score [3] | PBM binding z-score [4] | PBM binding z-score [5] | PBM binding z-score [6] | PBM binding z-score [7] | PBM binding z-score [8] | PBM binding z-score [9] | PBM binding z-score [10] | PBM binding z-score [11] | PBM binding z-score [12] | PBM binding z-score [13] | PBM binding z-score [14] | PBM binding z-score [15] | PBM binding z-score [16] | PBM binding z-score [17] | PBM binding z-score [18] | PBM binding z-score [19]
1 | AATACAGGGTCATCGTACGCCAGAGTACGCACAG | 6.21 | 2.87 | 1.54 | 7.02 | 6.25 | 2.92 | 5.21 | 2.92 | 4.44 | 3.9 | 1.45 | 3.42 | 4.53 | 0.995 | 5.47 | 1.81 | 4.45 | 3.46 | 
2 | TAGCCTAGGGCATTCAGGGGCCAGTATAGAAAGC | -0.052 | -0.233 | -0.352 | 0.0283 | -0.154 | -0.552 | -0.385 | -0.268 | 0.75 | -0.631 | -1.01 | -0.114 | -0.0151 | -0.113 | 0.405 | -0.803 | 1.42 | 1.35 | 
3 | TCTCGGAGGACACCAAAGGTCAGAGCTCGACATC | 4.25 | 3.82 | -0.0325 | 2.04 | 3.71 | 2.56 | 3.22 | 1.47 | 1.71 | -0.171 | -0.615 | 3.42 | 4.41 | 0.454 | 4.86 | 1.44 | 4.21 | 4.64 | 
4 | AAAACAGGGTCATCGTAGGCCAGAGTACGCACAG | 6.26 | 0.569 | 1.32 | 7.65 | 6.86 | 4.1 | 5.89 | 4.38 | 5.24 | 4.19 | 2.83 | 6.6 | 5.51 | 0.625 | 5.95 | 0.959 | 4.44 | 3.68 | 
5 | TAGCCTAGGTCACATCGGGCCAGTATACGCTATA | 3.44 | 0.038 | 0.0362 | 2.64 | 2.61 | 0.683 | 1.59 | 2.1 | 3.51 | 0.246 | -0.263 | 0.979 | 2.26 | -0.395 | 2.25 | -0.254 | 3.84 | 2.63 | 
6 | AATACAGGGTCACGAGGCCAGAGTAGGTACGAAT | 6 | 1.22 | 0.897 | 8.68 | 7.43 | 4.39 | 6.65 | 3.9 | 5.74 | 2.21 | 2.16 | 3.03 | 4.43 | 0.257 | 5.27 | 1.39 | 5.07 | 4.14 | 
7 | CCTGCTAGGTCATGGTCAGCGAATCTACAGTATG | 2.19 | -0.0156 | -0.255 | 2.7 | 2.69 | 0.687 | 1.77 | 4.64 | 3.76 | -0.0271 | -0.639 | 2 | 1.18 | -0.875 | 2.26 | -0.334 | 4.09 | 3.29 | 
8 | TAGCCTAGTTCATTCAGGGGCCAGTATAGAAAGC | 0.593 | 0.155 | 0.584 | 0.203 | 0.273 | -0.157 | 0.0192 | 1.65 | 1.45 | -0.019 | 0.583 | 0.283 | 1.29 | 0.885 | 0.991 | -0.411 | 1.72 | 1.64 | 
9 | CGTCCAAGGTTAAGGTCAGTGAAAGAGACTCGAA | 3.28 | 0.367 | -0.224 | 2.06 | 2.6 | 0.541 | 1.49 | 1.47 | 2.04 | -0.847 | -0.494 | 3.1 | 2.73 | 1.01 | 3.56 | 0.781 | 4.16 | 3.58 | 
10 | CGAACAAGGTCATCCAGGACAGTGAATACATTGA | 5.83 | 1.43 | 1.27 | 6.4 | 6.17 | 2.72 | 5.1 | 4.74 | 5.07 | 3.54 | 2.64 | 3.58 | 5.44 | 7.22 | 5.39 | 2.04 | 5.19 | 4 | 
11 | CCAGACAGGTGAGAAGGTAACTCAGCCTCGATTA | 0.435 | 0.0228 | -0.0173 | 0.522 | 0.838 | 0.0404 | 0.628 | 1 | 0.964 | -0.28 | -0.249 | 1.03 | 0.228 | 0.138 | 0.486 | 0.698 | 0.666 | 0.841 | 
12 | CGAACGAGGTCATGAGTTGATAGCAAATGCCGAT | 5.51 | 0.616 | 0.023 | 7.55 | 6.94 | 4.16 | 5.98 | 5.48 | 6.46 | 1.73 | 1.44 | 2.84 | 5.17 | 0.602 | 5.48 | 0.273 | 5.23 | 3.94 | 
13 | CCTACTCGGCCAAAAAGGTCATTGATGCCGATAA | 4.55 | 4.59 | 0.927 | 1.91 | 3.11 | 0.833 | 2.27 | 1.1 | 2.03 | -0.62 | -0.0585 | 3.26 | 4.83 | 3.27 | 4.83 | 1.71 | 4.07 | 4.59 | 
14 | GGAACGAGGTCAAAGTTGATAGCATCTGTCGACG | 5.98 | 1.61 | 2.26 |  | 8.63 | 8.72 | 9.4 | 6.14 | 6.45 | 0.31 | 1.24 | 2.56 | 5.91 | 2.54 | 6.93 | 0.429 | 5.18 | 4.02 | 
15 | CAAACCAGGTCAAAGGTCAAAGTCGAGCCAACCA |  | 5.78 | 3.31 | 13.2 | 10.7 | 11.3 | 12 | 6.71 | 7.43 | 2.48 | 1.06 | 4.04 |  | 2.11 | 9.04 | 3.33 | 5.8 | 5.45 | 7.46
